High-throughput results (PubChem)
Only some compounds are listed: those with a hit (about 8.9% of all), similar ones and a draw of the others.
KB-3-1 tox: KB-3-1 parental cell cytotoxicity | KB-3-1 viability, CellTiter-Glo ATP luminescence, 72 h | Potency, µM (titrated, usually from 46.1 µM), hits mostly cytotoxic | 400,000 compounds, 1.4% hits | AID 1347075; further: nearly all actives have a fitted effect of over 60% in size
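Cytotoxicity in the drug-sensitive parental line KB-3-1 was scored as loss of CellTiter-Glo luminescence following 72 h incubation with compound. Values come from curve fitting of normalized concentration-response data.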
KB-V1 cytotox: KB-V1 MDR subline cytotoxicity; KB-V1 MDR cells viability, CellTiter-Glo, 72 h; Potency, µM (titrated, usually from 46.1 µM), most hits filed as cytotoxic; 400,000 compounds, 3.4% hits; AID 1347076; further: nearly all actives have a fitted effect of over 60% in size
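Following 72 h at 37 degrees C with compound, KB-V1 cell viability was read by CellTiter-Glo luminescence, medium being phenol-red-free DMEM plus 10% FBS; concentration-response parameters came from normalized, curve-fitted qHTS data.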
SW480 rerep: inducers of DNA re-replication in SW480 colon cancer cells; AID 624297; Potency, µM (top dose mostly 46.1 µM), actives largely listed as activators; 340,000 compounds, 1.8% hits; SW480 DNA re-replication, Hoechst DNA content imaging, 48 h; further: nearly all actives have a fitted effect of over 55% in size
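Image-based read-out: total Hoechst fluorescence of nuclei (405 nm excitation, 500-530 nm emission), with hits raising the fraction of high-intensity nuclei. SW480 colon cells incubated 48 hr with compounds at 37 C.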
D3 ag: D3 dopamine receptor (human) agonism. P35462. AID 652048. 410,000 compounds, 0.58% hits. max activation, %. D3R DiscoveRx beta-arrestin cells, luminescence, 90 min; in the data active means max activation above about 30%
Target sequence (P35462 whole entry, looked up): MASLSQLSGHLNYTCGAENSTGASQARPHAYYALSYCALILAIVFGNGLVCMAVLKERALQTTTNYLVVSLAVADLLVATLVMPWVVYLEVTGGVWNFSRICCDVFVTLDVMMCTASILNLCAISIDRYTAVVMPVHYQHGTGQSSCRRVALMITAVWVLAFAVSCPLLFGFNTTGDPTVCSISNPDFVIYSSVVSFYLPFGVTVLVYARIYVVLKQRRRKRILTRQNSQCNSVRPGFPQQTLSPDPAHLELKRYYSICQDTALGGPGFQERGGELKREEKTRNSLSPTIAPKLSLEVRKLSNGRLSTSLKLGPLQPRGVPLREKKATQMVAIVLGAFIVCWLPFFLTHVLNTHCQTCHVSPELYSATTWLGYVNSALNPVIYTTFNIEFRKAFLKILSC
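Agonist-mode cell screen: cells plated at 1500/well and incubated overnight at 37 °C, then exposed to library compounds for 90 min at 37 °C. Detection reagent was added for 30–60 min at room temperature, and luminescence was read.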
DRD3 antagonist: antagonists of human D3 dopamine receptor; max response, negative = inhibition, %; AID 652054; D3R cells, DiscoveRx beta-arrestin luminescence, antagonist mode; hits give low values; P35462; 360,000 compounds, 2.5% hits; in the data active means max response below about -50%; inconclusive means no clear call, values can overlap the other calls
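Cells expressing the human receptor were seeded at 1500 cells/well, incubated overnight at 37 degrees C in 5% CO2, then exposed to library compounds with dopamine controls for 90 minutes at 37 degrees C before luminescent detection.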
MCF10A rereplic: DNA re-replication induction in MCF 10a cells. MCF 10A DNA re-replication, Hoechst nuclear intensity, 48 h. Potency, µM (series often up to 46.1 µM), usual class: activators. 350,000 compounds, 2.9% hits. AID 624296; further: nearly all actives have a fitted effect of over 50% in size
Each line names hits and unclear results; the compound was inactive in the other large screens. Unless noted, the call rests on the fitted dose curve; in most records, active means well fitted curve in the direction sought with a large enough effect; inconclusive means small, poorly fitted or top-dose-only effect, or another doubt; inactive means no such curve, though single readings can be large; an effect the other way counts as inactive or inconclusive.

COc1ccc(Br)cc1C(=O)Nc1ccccc1N1CCN(C(=O)c2ccccc2)CC1	KB-V1 cytotox inconclusive
CCCC(=O)N1N=C(c2ccccc2)CC1c1cn(C)c2ccccc12 (configuration not stated)	KB-V1 cytotox inconclusive, SW480 rerep inconclusive, MCF10A rereplic 23.1µM
CC1CC(C)CN(C(=O)/C(=C\c2ccccc2)c2ccccc2)C1 (configuration not stated)	KB-3-1 tox inconclusive, KB-V1 cytotox 8.2µM, MCF10A rereplic 21µM
Cc1ccc(NC(=O)c2cnc(N3CCCCC3)c3ccccc23)cc1Cl	none (no result: SW480 rerep, DRD3 antagonist, MCF10A rereplic)
COc1ccccc1C1CCN(Cc2ccccc2Cl)CC1	DRD3 antagonist -75
COc1ccc(N2CCN(C(c3cccs3)C(C)NS(=O)(=O)c3ccccc3)CC2)cc1 (configuration not stated)	KB-3-1 tox 21µM, KB-V1 cytotox inconclusive, MCF10A rereplic inconclusive
COc1ccc(C)cc1NS(=O)(=O)c1cnc(N)nc1	none (no result: KB-3-1 tox, KB-V1 cytotox, SW480 rerep, DRD3 antagonist, MCF10A rereplic)
COCCOC(=O)c1c(C)nc(SCC(=O)Nc2ccc(C)cc2)c(C#N)c1-c1ccco1	KB-V1 cytotox inconclusive
Cc1ccc2nc(N(Cc3cccnc3)C(=O)C3COc4ccccc4O3)sc2c1 (configuration not stated)	none (no result: KB-3-1 tox, KB-V1 cytotox, SW480 rerep, DRD3 antagonist, MCF10A rereplic)
CCc1ccc(C(=O)Nc2ccc(OC)c(S(=O)(=O)N3CCOCC3)c2)cc1	KB-V1 cytotox 9.2µM
CN1CCN(C(=O)/C(=C/c2ccc(F)cc2)c2ccsc2)CC1	none
Cn1cnc([N+](=O)[O-])c1S(=O)(=O)Nc1ccccc1	KB-3-1 tox inconclusive, KB-V1 cytotox inconclusive, SW480 rerep inconclusive, MCF10A rereplic inconclusive
COc1cccc(-c2cn3c(n2)sc2cc(C(=O)NC4CCCCCC4)ccc23)c1	none (no result: KB-3-1 tox, KB-V1 cytotox, SW480 rerep, DRD3 antagonist, MCF10A rereplic)
COc1ccc(Nc2nc3ccccc3n2C)cc1	none
CCn1c(COc2ccc(=O)n(-c3ccccc3)n2)nnc1SCc1cccc(OC)c1	KB-V1 cytotox 16µM
Cc1cccc(N2CCN(C(=O)CN3C(=O)COc4ccc(S(=O)(=O)N5CCC(C)CC5)cc43)CC2C)c1 (configuration not stated)	none (no result: SW480 rerep, DRD3 antagonist, MCF10A rereplic)
COc1cc(NC(=O)c2noc3c2CC(C(C)(C)C)CC3)cc(OC)c1OC (configuration not stated)	KB-V1 cytotox 16µM (no result: SW480 rerep, DRD3 antagonist, MCF10A rereplic)
CCOc1ccc(CCNc2cc(C)nc3ncnn23)cc1OCC	none
CCCC12CN3CC(CCC)(CN(C1)C3c1c(C)[nH]c(=O)[nH]c1=O)C2=O (configuration not stated)	none (no result: SW480 rerep, DRD3 antagonist, MCF10A rereplic)
CCC(=O)O[C@@H](OP(=O)(CCCCc1ccccc1)CC(=O)N1C[C@H](C2CCCCC2)C[C@H]1C(=O)O)C(C)C (some centres not stated)	none (no result: KB-3-1 tox, KB-V1 cytotox, D3 ag, DRD3 antagonist)
Cc1cccc(C)c1NC(=O)/C(C#N)=C/c1ccsc1	SW480 rerep 1.5µM, MCF10A rereplic inconclusive
CCCC(=O)O[C@]1(C(=O)COC(=O)CC)[C@@H](C)C[C@H]2[C@@H]3CCC4=CC(=O)C=C[C@]4(C)[C@@]3(F)[C@@H](O)C[C@@]21C	none (no result: KB-3-1 tox, KB-V1 cytotox, SW480 rerep, DRD3 antagonist, MCF10A rereplic)
CCC(C)NC(=O)COC(=O)c1csc2c1CCCC2 (configuration not stated)	KB-3-1 tox 23µM
CCc1nc(SCC(=O)c2ccccc2)c2c(=O)n(C)c(=O)n(C)c2n1	KB-V1 cytotox inconclusive
CCCCN(C)CCCNC(=O)Cn1ncc2c3ccccc3n(Cc3ccccc3)c2c1=O	none (no result: SW480 rerep, DRD3 antagonist, MCF10A rereplic)
CCn1c(-c2ccccc2)c(C(=O)CCl)c2ccccc21	KB-V1 cytotox inconclusive, SW480 rerep inconclusive, MCF10A rereplic 23.1µM
CCN(CC)c1ccc(/C=N\NC(=O)c2cccc3cc[nH]c23)cc1	KB-3-1 tox 23µM, KB-V1 cytotox 13µM, SW480 rerep 23µM, MCF10A rereplic 15µM
CC(C)(O)CN(C(=O)C(c1ccccc1)c1ccccc1)C1CCCCC1	KB-V1 cytotox 13µM
Cn1nc(SCc2ccccc2)c(=O)n(C(c2ccccc2)c2ccccc2)c1=O	KB-3-1 tox inconclusive, KB-V1 cytotox 21µM
Cc1onc(-c2ccccc2Cl)c1C(=O)N1CCN(C/C=C/c2ccccc2)CC1	KB-V1 cytotox 15µM, SW480 rerep inconclusive, MCF10A rereplic inconclusive
COc1ccc(CCNc2c(C)c(C)nc3ncnn23)cc1	SW480 rerep 8.2µM, MCF10A rereplic inconclusive
Cc1ccc(S(=O)(=O)c2nc(S(C)(=O)=O)sc2N2CCCCCC2)cc1	KB-V1 cytotox 6.51µM
Cc1c(C(=O)N2CCOCC2)[nH]c2c1C(=O)CC(c1ccccc1Cl)C2 (configuration not stated)	KB-3-1 tox 18.4µM, KB-V1 cytotox inconclusive
COC(=O)c1ccccc1NC(=O)CSc1nc(-c2ccccc2)cc(C(F)(F)F)n1	none (no result: SW480 rerep, DRD3 antagonist, MCF10A rereplic)
c1ccc(Cn2nnnc2C(c2cccs2)N2CCc3ccccc3C2)cc1 (configuration not stated)	SW480 rerep inconclusive, DRD3 antagonist -69, MCF10A rereplic inconclusive
O=C(NCc1ccc(F)cc1)c1cccc(N2CCCS2(=O)=O)c1	none (no result: SW480 rerep, DRD3 antagonist, MCF10A rereplic)
O=C(O)c1ccc(COc2ccccc2[N+](=O)[O-])o1	none
CSc1ccccc1NC(=S)N/N=C/c1cccn1Cc1ccc(F)cc1	KB-V1 cytotox inconclusive, MCF10A rereplic inconclusive
O=C(Nc1ccc(OCc2ccccc2)cc1)c1cccs1	none
Cc1cc(-c2ccc(C(C)C)c(S(=O)(=O)N3CCN(c4ccccc4)CC3)c2)on1	KB-3-1 tox 5.8µM, KB-V1 cytotox 12µM, SW480 rerep 6.5µM, DRD3 antagonist inconclusive, MCF10A rereplic inconclusive
Cc1cc(C)nc(Sc2nc(Nc3ccccc3)nc(Sc3nc(C)cc(C)n3)n2)n1	KB-3-1 tox 21µM, KB-V1 cytotox inconclusive, SW480 rerep inconclusive, MCF10A rereplic inconclusive
CCC(=O)OCC(=O)[C@@]1(OC(=O)CC)[C@H](C)C[C@@H]2[C@@H]3[C@H]([C@@H](O)C[C@@]21C)[C@]1(C)C=CC(=O)C=C1C[C@@H]3Cl	none (no result: KB-3-1 tox, KB-V1 cytotox, D3 ag, DRD3 antagonist)
